According to the supplement of paper PMC8728848:
This is one part of a sample in which the strongest signals are shown more often than they occur.

Experiments:
Test in all cases: glycan array binding signal (z-score within array); higher = stronger binding
Settings in all cases: glycan notation: IUPAC condensed, linker removed
[1] = molecular target: Man(a1-2)Man(a1-3)[Man(a1-2)Man(a1-6)]Man(a1-6)[Man(a1-2)Man(a1-2)Man(a1-3)]Man
Method in brief: (§1)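 Glycan array binding is given as a within-array Z-score, which can be read as non-binding when negative. The arrays, 3228 of them, came from the Consortium for Functional Glycomics database and were retained only where the protein sequence was available. Z-scores were averaged across arrays of the same protein sequence at different concentrations or buffers and across linkers.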

[2] = molecular target: Neu5Ac(a2-3)Gal(b1-3)[Fuc(a1-4)]GlcNAc
Method in brief: as §1

[3] = molecular target: Neu5Ac(a2-3)Gal(b1-4)GlcNAc(b1-2)Man(a1-3)[Neu5Ac(a2-3)Gal(b1-4)GlcNAc(b1-2)Man(a1-6)]Man(b1-4)GlcNAc(b1-4)GlcNAc
Method in brief: as §1

[4] = molecular target: Neu5Ac(a2-3)Gal(b1-4)GlcNAc(b1-2)[Neu5Ac(a2-3)Gal(b1-4)GlcNAc(b1-6)]Man(a1-6)[Neu5Ac(a2-3)Gal(b1-4)GlcNAc(b1-2)Man(a1-3)][GlcNAc(b1-4)]Man(b1-4)GlcNAc(b1-4)GlcNAc
Method in brief: as §1

[5] = molecular target: Neu5Ac(a2-3)Gal(b1-4)[Fuc(a1-3)]GlcNAc(b1-3)Gal(b1-4)[Fuc(a1-3)]GlcNAc(b1-3)Gal(b1-4)[Fuc(a1-3)]GlcNAc
Method in brief: as §1

[6] = molecular target: Neu5Ac(a2-3)Gal(b1-4)[Fuc(a1-3)]GlcNAc(b1-6)[Gal(b1-3)]GalNAc
Method in brief: as §1

[7] = molecular target: Neu5Ac(a2-6)Gal(b1-4)GlcNAc(b1-2)[Neu5Ac(a2-6)Gal(b1-4)GlcNAc(b1-4)]Man(a1-3)[GlcNAc(b1-4)][Neu5Ac(a2-6)Gal(b1-4)GlcNAc(b1-4)Man(a1-6)]Man(b1-4)GlcNAc(b1-4)GlcNAc
Method in brief: as §1

[8] = molecular target: Neu5Ac(a2-6)Gal(b1-4)GlcNAc(b1-3)Gal(b1-4)GlcNAc(b1-3)Gal(b1-4)GlcNAc(b1-2)Man(a1-3)[Neu5Ac(a2-6)Gal(b1-4)GlcNAc(b1-3)Gal(b1-4)GlcNAc(b1-3)Gal(b1-4)GlcNAc(b1-2)Man(a1-6)]GalNAc
Method in brief: as §1

[9] = molecular target: Neu5Ac(a2-6)GalNAc(b1-4)GlcNAc6S
Method in brief: as §1

[10] = molecular target: Neu5Gc(a2-3)Gal(b1-4)[Fuc(a1-3)]GlcNAc
Method in brief: as §1

B1: Pwp6 (Candida glabrata) (protein)
chain: MGSSHHHHHHSSGLVPRGSHMASANLPKLTNICQIPDNVKKTSGFKGEIRRIGLFPPGGDYTYLLKFPSTGSTASDTISLTTKPQLSTSGWFPSLFGHTYFIKADLLVYMVAYFVPTETGEYTFKLVNSDDAAVMYVGNPSAFPCGSIDTWPEPRKEDINVCDKISASTKLYMEKGLAYPVRLVWYNGGGDGQFNAQFIDPSGTTHTDWNGYVWQYDACTDCDYK
[1]
  glycan array binding signal (z-score): -0.603
[2]
  glycan array binding signal (z-score): -0.364
[3]
  glycan array binding signal (z-score): 4.2
[4]
  glycan array binding signal (z-score): 1.89
[5]
  glycan array binding signal (z-score): -0.179
[6]
  glycan array binding signal (z-score): -0.222
[7]
  glycan array binding signal (z-score): -0.266
[8]
  glycan array binding signal (z-score): 8.45
[9]
  glycan array binding signal (z-score): 0.14
[10]
  glycan array binding signal (z-score): -0.654
